Menin-MLL TR inh – qHTS Assay for Inhibitors Targeting the Menin-MLL Interaction in MLL Related Leukemias: Competition With Texas Red Labeled MLL-derived Mutant Peptide; Menin + Texas Red MLL mutant peptide, fluorescence polarization; Potency, µM (series often up to 61.6 µM), most hits filed as inhibitors; AID 1768, 2009; hit rate 0.23% among 270,000; active = well fitted inhibition curve with a large enough effect in the polarisation, with a control signal flat, not every such curve was filed as active; inconclusive = small, poorly fitted or top-dose-only effect, or effect the other way, or a change in a side signal; inactive = no such curve, though single readings can be large or run the other way; the % refers to the polarisation
MBNL1 CUG block – qHTS Assay for Inhibitors of MBNL1-poly(CUG) RNA binding; Muscleblind-like protein 1 (Homo sapiens), Q9NR56; TR-FRET MBNL1-His/biotin-(CUG)12 binding, 665/545 ratio; Potency, µM (series often up to 57.5 µM), actives largely listed as inhibitors; hit rate 0.036% among 280,000; AID 2675, 2010; active = well fitted inhibition curve with a large enough effect in the signal ratio, with a control signal flat, not every such curve was filed as active; inconclusive = small, poorly fitted or top-dose-only effect, or effect the other way, or a change in a side signal; inactive = no such curve, though single readings can be large or run the other way; the % refers to the signal ratio
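TR-FRET readout: Ex 340 nm, 665/545 nm emission ratio, normalized to buffer-only (basal) and MBNL1-(CUG)12 controls. Complex of MBNL1-His with Biotin-(CUG)12, compounds 92 nM–58 uM, incubated 60 min at room temperature.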
CBFb RUNX1 block – qHTS Assay for Compounds Blocking the Interaction Between CBF-beta and RUNX1 for the Treatment of Acute Myeloid Leukemia. AID 1477, 2009. 230,000 tested, under 10 active. AlphaScreen CBFb-His/RUNX1-biotin binding, biochemical. Potency, µM (series often up to 59.8 µM), hits mostly inhibitors. Runt-related transcription factor 1 (Homo sapiens) + Core-binding factor subunit beta …
Target sequence (Q01196 whole entry, looked up): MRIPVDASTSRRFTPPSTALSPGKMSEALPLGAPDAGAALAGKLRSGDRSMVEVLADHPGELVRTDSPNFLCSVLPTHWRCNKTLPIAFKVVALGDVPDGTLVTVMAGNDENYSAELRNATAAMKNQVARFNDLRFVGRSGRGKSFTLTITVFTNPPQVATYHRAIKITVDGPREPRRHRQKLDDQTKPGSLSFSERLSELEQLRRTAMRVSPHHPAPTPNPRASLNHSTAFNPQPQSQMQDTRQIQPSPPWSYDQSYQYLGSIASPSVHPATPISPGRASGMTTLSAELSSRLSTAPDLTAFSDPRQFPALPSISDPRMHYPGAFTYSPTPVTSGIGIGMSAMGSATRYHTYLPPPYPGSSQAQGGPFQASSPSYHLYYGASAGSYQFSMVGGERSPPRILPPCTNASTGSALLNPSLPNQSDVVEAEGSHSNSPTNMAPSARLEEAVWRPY
Target sequence (Q13951 whole entry, looked up): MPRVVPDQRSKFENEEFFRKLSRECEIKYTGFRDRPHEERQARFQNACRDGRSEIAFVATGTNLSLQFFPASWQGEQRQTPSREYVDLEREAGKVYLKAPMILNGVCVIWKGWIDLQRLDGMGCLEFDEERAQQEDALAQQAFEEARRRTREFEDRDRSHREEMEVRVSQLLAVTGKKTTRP
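Read-out: AlphaScreen. Format: His-CBF-beta with biotinylated RUNX1 (30 nM each) preincubated 20 min, compound 15 min, Ni-chelate plus streptavidin beads 90 min; room temperature throughout.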
Menin-MLL FL inh – qHTS Assay for Inhibitors Targeting the Menin-MLL Interaction in MLL Related Leukemias: Competition With Fluorescein Labeled MLL-derived Peptide; Fluorescence polarization, fluorescein-MLL peptide displacement from menin; FP activity change, % at 61.4 µM; AID 1766, 2009; 290,000 tested, under 10 active; active = well fitted curve in the direction sought with a large enough effect in the polarisation, not every such curve was filed as active; inconclusive = small, poorly fitted or top-dose-only effect, or effect the other way, or a change in a side signal; inactive = no such curve, though single readings can be large or run the other way; the % refers to the polarisation
MLL CXXC-DNA inh – qHTS Fluorescence Polarization Assay for Inhibitors of MLL CXXC domain - DNA interaction; Histone-lysine N-methyltransferase 2A (Homo sapiens), Q03164; MLL-CXXC / FITC-HOXA9 DNA fluorescence polarization; Potency, µM (doses to about 115 µM), usual class: inhibitors; hit rate 0.037% among 290,000; AID 2662, 2010; active = well fitted inhibition curve with a large enough effect in the polarisation, with a control signal flat, not every such curve was filed as active; inconclusive = small, poorly fitted or top-dose-only effect, or effect the other way, or a change in a side signal; inactive = no such curve, though single readings can be large or run the other way; the % refers to the polarisation
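Steps: dispense CXXC domain solution (7 uM) → pin compounds or unlabeled HOX-A9 DNA control → 5 min ambient → add FLSN-HOX-A9 solution (50 nM) → spin → 30 min ambient → fluorescence polarization. Tris pH 7.5/NaCl/DTT/BSA buffer.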
MLL CXXC Fl – qHTS Fluorescence Polarization (FP) Assay for Inhibitors of MLL CXXC domain - DNA interaction: Fluorescein FP; Potency, µM (doses to about 345 µM), hits mostly inhibitors; AID 624160, 2012; shares compounds with MLL CXXC-DNA inh; MLL CXXC-DNA binding, fluorescein FP; hit rate 70% among 200; note: nearly all actives have a fitted effect of over 80% in size
MLL CXXC TxRed – qHTS Fluorescence Polarization (FP) Assay for Inhibitors of MLL CXXC domain - DNA interaction: Texas Red FP. shares compounds with MLL CXXC-DNA inh. MLL CXXC-DNA binding, Texas Red fluorescence polarization. Potency, µM (top dose mostly 345 µM), most hits filed as inhibitors. hit rate 40% among 200. AID 624161, 2012; note: nearly all actives have a fitted effect of over 75% in size
MLL CXXC HTRF – qHTS Fluorescence Polarization (FP) Assay for Inhibitors of MLL CXXC domain - DNA interaction: HTRF Assay. MLL CXXC-DNA binding, HTRF, biochemical. AID 624162, 2012. shares compounds with MLL CXXC-DNA inh. Potency, µM (highest dose often 172 µM), hits mostly inhibitors. hit rate 30% among 210; note: nearly all actives have a fitted effect of over 80% in size
MBNL1-CUG FRET – qHTS Assay for Inhibitors of MBNL1-poly(CUG) RNA binding: Initial hit validation from the primary screen; shares compounds with MBNL1 CUG block; TR-FRET MBNL1-His / biotin-(CUG)12 binding, 60 min; Potency, µM (top dose mostly 57.6 µM), actives largely listed as inhibitors; hit rate 50% among 140; AID 493199, 2011
MBNL1-CUG Alpha – qHTS Assay for Inhibitors of MBNL1-poly(CUG) RNA binding: Initial hit validation in AlphaScreen assay for MBNL1-(CUG)12 binding | AlphaScreen MBNL1-His / biotin-(CUG)12 binding | shares compounds with MBNL1 CUG block | hit rate 30% among 140 | Potency, µM (highest dose often 57.7 µM), hits mostly inhibitors
MBNL1 HTRF CS – qHTS Assay for Inhibitors of MBNL1-poly(CUG) RNA binding: Counterscreen HTRF assay; hit rate 20% among 120; shares compounds with MBNL1 CUG block; Potency, µM (titrated, usually from 57.6 µM), actives largely listed as inhibitors; His-Menin/biotin-MLL peptide TR-FRET counterscreen; AID 651843, 2012
A number is an active result; . = inactive; ? = inconclusive; / = no result given. The entries come from a sample that favours hits as a whole. Unless noted, calls come from the whole dose curve; as a rule, active = well fitted curve in the direction sought with a large enough effect; inconclusive = small, poorly fitted or top-dose-only effect, or another doubt; inactive = no such curve, though single readings can be large; an effect the other way counts as inactive or inconclusive.

SMILES | Menin-MLL TR inh | MBNL1 CUG block | CBFb RUNX1 block | Menin-MLL FL inh | MLL CXXC-DNA inh | MBNL1-CUG FRET | MBNL1-CUG Alpha | MBNL1 HTRF CS | others
O=C1c2ccccc2C(=O)C1C(=O)C(c1ccccc1)c1ccccc1 | ? | / | / | . | . | ? | ? | .
Cc1c(Cl)cccc1N1C(=O)NC(=O)/C(=C\c2cc(C)n(-c3cccc(C(=O)O)c3C)c2C)C1=O | . | . | / | . | ? | / | / | / | MLL CXXC Fl=7.1µM;MLL CXXC TxRed=71µM;MLL CXXC HTRF=.
O=[N+]([O-])c1ccc(O)c([N+](=O)[O-])c1 | . | / | . | . | / | / | / | /
Clc1ccc2c(c1)C(c1ccccc1Cl)=NCc1nnc(Br)n1-2 | . | 25µM | . | . | . | . | . | .
CCOC(=O)N1CCC(NC(=O)CCc2nc(C3=CCN(C)CC3)no2)CC1 | . | 10µM | . | . | . | 8.2µM | 3.7µM | ?
CCn1nc(-c2ccccc2)nc2c(=O)n(C)c(=O)nc1-2 | . | ? | / | ? | ? | 0.52µM | 0.26µM | .
Oc1ccc2c3c1O[C@H]1c4[nH]c5ccccc5c4C[C@]4(O)[C@H](C2)N(CC2CC2)CC[C@@]314 | . | / | . | . | / | / | / | /
C[N+]12CCC(CC1)C(=C(c1ccccc1)c1ccccc1)C2 | . | . | . | . | . | / | / | /
Oc1ccc2c3c1O[C@H]1c4[nH]c5c(c4C[C@@]4(O)[C@@H](C2)N(CC2CC2)CC[C@]314)C[C@@]1(O)[C@H]2Cc3ccc(O)c4c3[C@@]1(CCN2CC1CC1)[C@H]5O4 | ? | / | . | . | . | 16µM | 11µM | /
CNCCc1c(C)n[nH]c1C | . | . | . | . | . | / | / | /
CCCCCCCSc1cc(OC)c(CCN(C)C)cc1OC | 7.1µM | . | / | . | ? | / | / | /
Cc1nnc2n1-c1ccc(Cl)cc1C(c1ccccc1Cl)=NC2 | . | / | / | . | . | / | / | /
O=C1NC(=O)C(=Cc2cn(CCOc3ccc4c(c3)OCO4)c3ccccc23)C(=O)N1 | . | . | . | ? | 35µM | / | / | / | MLL CXXC Fl=159µM;MLL CXXC TxRed=?;MLL CXXC HTRF=.
CCc1ccc(N2C(=O)NC(=O)/C(=C\c3cc(C)n(-c4cc(C(=O)O)cc(C(=O)O)c4)c3C)C2=O)cc1 | . | . | / | . | . | / | / | /
O=C1C2(c3ccccc3)CN3CN(C2)CC1(c1ccccc1)C3 | . | . | . | . | . | / | / | /

Compound activity: PubChem BioAssay, National Center for Advancing Translational Sciences (NCATS)
